# Shown are actives, neighbours in structure and some others; about 0.69% of the full set was active somewhere.
# Vif-A3F inh – inhibitors of Vif-A3F interaction. Potency, µM (doses to about 46.1 µM), without a hit: top-dose activity, negative = active. HeLa A3F-eYFP + Vif (tagged APOBEC3F with the HIV-1 protein that degrades it), YFP fluorescence increase. actives 0.2% (n = 390,000). AID 602313; note: % of control where 0% means no effect; nearly all actives have a fitted effect of over 65% in size
#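 Fluorescence increase (Ex 488/Em 500-530) after overnight compound treatment at 37 deg C flags inhibition of Vif-driven A3F-eYFP loss in stable HeLa A3F-eYFP/Vif cells seeded overnight beforehand.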
# Abeta rescue – compounds reversing amyloid beta toxicity in yeast; yeast expressing A-beta42, growth rescue, OD600, 48 h; response scale: 0% DMSO, 100% iron-clioquinol control; Potency, µM (series often up to 46.1 µM), actives largely listed as activators; actives 0.063% (n = 410,000); note: nearly all actives have a fitted effect of over 55% in size
#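 Yeast A-beta toxicity model in growth medium with pinned compounds, 48 h at 30 C; growth read as absorbance at 600 nm. Normalized to FeCl3/clioquinol equimolar mix (positive) and DMSO (negative).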
# Glioma ERSR ind – ER stress response induction in glioma | U87-MG GRP78 promoter luciferase reporter, 16 h | Potency, µM, for the others: top-dose activation, hits mostly activators | actives 0.02% (n = 420,000) | AID 602332; note: series mostly up to about 76 µM; % of control where 0% means no effect; nearly all actives have a fitted effect of over 35% in size
#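 ERSR induction read as luciferase luminescence (Bright-Glo, 10 min at room temperature) in stably transfected human U87-MG glioma cells exposed to compounds for 16 h, using GRP78 as sensor.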
# PINK1 modulator – modulators of PINK1 expression; actives 0.2% (n = 410,000); Potency, µM (doses to about 76.6 µM), without a hit: at the top dose activation (PINK1 increase), most hits filed as activators; PINK1 immunofluorescence, high-content cytometry, 24 h; active = well fitted activation curve with a large enough effect; inconclusive = small, poorly fitted or top-dose-only effect; cell line not stated here; note: % of control where 0% means no effect; nearly all actives have a fitted effect of over 65% in size
#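 A stable cell line was treated with compounds at 5 concentrations for 24 hours, with CCCP as control. PINK1 levels and mitochondrial localization were measured by immunofluorescence with mitochondrial, cell and nuclear markers after fixation, read by laser-scanning cytometry.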
# Vif-A3G inh – Vif-A3G binding inhibition | Potency, µM (top dose mostly 46.1 µM), for inactives: at the highest dose activity, negative = active, hits mostly inhibitors | HeLa A3G-eYFP + Vif (tagged APOBEC3G with the HIV-1 protein that degrades it), YFP fluorescence, overnight | actives 0.076% (n = 410,000) | AID 602310; note: % is set by controls: 0 for no effect and ±100 for the full control effect; nearly all actives have a fitted effect of over 60% in size
# Target sequence (Q9HC16 whole entry, looked up): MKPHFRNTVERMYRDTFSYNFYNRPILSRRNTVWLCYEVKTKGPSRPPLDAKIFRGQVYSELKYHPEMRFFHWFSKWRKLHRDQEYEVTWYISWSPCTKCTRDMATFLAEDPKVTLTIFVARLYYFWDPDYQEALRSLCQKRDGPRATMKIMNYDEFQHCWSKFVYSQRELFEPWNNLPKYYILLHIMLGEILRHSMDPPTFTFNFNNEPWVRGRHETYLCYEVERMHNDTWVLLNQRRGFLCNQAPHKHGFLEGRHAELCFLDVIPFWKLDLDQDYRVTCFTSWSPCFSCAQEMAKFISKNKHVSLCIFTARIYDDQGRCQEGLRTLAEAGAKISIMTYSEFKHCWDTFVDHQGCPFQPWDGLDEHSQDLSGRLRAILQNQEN
#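 Read-out is eYFP fluorescence (Ex 488/Em 500-530) from Vif-expressing HeLa A3G-eYFP cells; more signal means A3G escaped Vif-mediated degradation. Cells plated overnight, compound pinned in, incubated overnight at 37 deg C.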
# FUS yeast rescue – suppressors of FUS proteinopathy in yeast; S. cerevisiae FUS-expressing, growth rescue, OD600, 24 h; Potency, µM (series often up to 76.6 µM), most hits filed as activators; actives 0.24% (n = 390,000); AID 1347120;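 note: plate controls were DMSO vehicle for no effect and reference control for full effect; nearly all actives have a fitted effect of over 55% in size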
#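 Compound concentration series was pinned onto galactose-induced FUS-expressing yeast seeded at OD 0.005. Plates sat 24hr at 30C; absorbance at 600 nm gave growth. DMSO served as background control.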
# * = called active by the depositor; i = inactive; ? = inconclusive; nt = no result shown; ! = a repeat was not active; [ ] = another dose, or the depositor's remark. Unless noted, calls come from the whole dose curve; as a rule, active = well fitted curve in the direction sought with a large enough effect; inconclusive = small, poorly fitted or top-dose-only effect, or another doubt; inactive = no such curve, though single readings can be large; an effect the other way counts as inactive or inconclusive. Potency is the fitted concentration of half-maximal effect.
SMILES,Vif-A3F inh,Abeta rescue,Glioma ERSR ind,PINK1 modulator,Vif-A3G inh,FUS yeast rescue
CCC(C)(C)n1nnnc1C(c1cc2cccc(C)c2[nH]c1=O)N1CCCC1 (stereo not given),-5%,i,-2%,4%[38.3 µM],1%,32µM*
CCc1ccc(NC(=O)Nc2ccc3c(c2)N(C)C(=O)CS3)cc1,-18%,i,-3%,18µM*,0%,i
Cc1ccccc1-c1cccc(CN2CCc3nnc(C(NS(C)(=O)=O)C(C)C)n3CC2)c1 (stereo not given),nt,nt,-4%,1%,nt,nt
CCc1ccc(NC(=O)c2sc3nc(C)c(C(=O)Nc4ccc(C)cc4C)c(-c4ccco4)c3c2N)cc1,13µM*,i,-2%,14%,-30%,i
C#CCSc1nc(-c2cccs2)ccc1C#N,2.8µM*,i,5%,4%,-24%,i
N#C/C(=C\c1ccc(N2CCOCC2)o1)c1nc2ccccc2[nH]1,?,i,-10%,14µM*,2%,i
Cc1ccn(CCC(=O)N2CCOc3ccc(C(O)C4CCCCC4)cc3C2)n1 (stereo not given),nt,nt,-2%,1%,nt,nt
CC1=[N+](C)c2c(ccc3cccnc23)C1(C)C,?,i,-8%,13µM*,?,i
Cc1cccc(C)c1NC(=S)NC(C)CCc1ccccc1 (stereo not given),7.1µM*,?,-3%,0%,0%,i
c1cc(SC2CCCCC2)cc(-c2nc3cnccn3c2NC2CCCCC2)c1,25µM*,i,-10%,7%,?,i
COc1cccc(CNc2ccccc2O)c1OCc1ccccc1F,-4%,i,1%,2%,?,20µM*
CCc1c(C)nc2ncnn2c1N1CCC(C(=O)Nc2ccc(C)cc2)CC1,-13%,i,-4%,?,0%,i
COC(=O)c1c(NC(=O)C2Cc3ccccc3C(=O)O2)sc2c1CCCC2 (stereo not given),3%,i,-5%,14%,1%,i
O=C(CN1Cc2ccccc2OC(c2ccsc2)C1)N1CCN(Cc2ccc3c(c2)OCO3)CC1 (stereo not given),nt,nt,-3%,-1%,nt,nt
COc1ccc(CN2CCOc3ccc(CN4CCN(CCO)CC4)cc3C2)c2ccccc12,nt,nt,-4%,-1%,nt,nt
CC(C)Oc1ccc(CNC(=O)Cn2ccc3cc(S(=O)(=O)N4CCCC4)ccc32)cc1,3%,i,-3%,4%,-13%,i
O=C1NC(=S)S/C1=C/c1ccc(N2CCOCC2)o1,i,i,-1%,21%,11µM*,i
O=c1[nH]ncc2c3ccccc3n(Cc3ccc(F)cc3)c12,1%,i,1%,11%,-6%,i
CCN(CC)c1ccc2cc(-c3nc4ccccc4n3C)c(=O)oc2c1,11µM*,i,1%,?,?,nt
CC(C)N1CCc2c(sc(NC(=O)c3ccc4ccccc4c3)c2C(N)=O)C1,?,i,-5%,11%,?,i
COc1ccccc1CCc1nc2ccccc2n1C1CCN(C(=O)c2cc(C)nn2C)CC1,nt,nt,-5%,-1%,nt,nt
O=C(c1ccc2c(c1)CCN2S(=O)(=O)c1ccccc1)N1CCN(c2ccc(F)cc2)CC1,0%,i,-1%,0%,0%,18µM*!
COc1ccc(C)cc1Nc1n[n+](-c2ccccc2)c(-c2ccc(N(C)C)cc2)s1,?,i,-4%,?,?,?
COc1ccc(C(=O)C(C)[n+]2ccc(C)c3ccccc32)cc1[N+](=O)[O-] (stereo not given),?,i,3%,-1%,5.6µM*,i
Cc1ncc2c(c1CNC(=O)c1ccccc1F)CCN(C(=O)c1ccccc1-n1cccn1)C2,nt,nt,-4%,0%,nt,nt
SMILES,Vif-A3F inh,Abeta rescue,Glioma ERSR ind,PINK1 modulator,Vif-A3G inh,FUS yeast rescue
FC(F)Sc1ccc(NC(=S)NC(c2ccccc2)c2ccccc2)cc1,-24%,i,3%,?,-7%,i
CCc1cc(=S)n2c([nH]c3ccccc32)c1C#N,2%,i,-3%,16µM*,-2%,i
Cn1c(-c2c(N)n(CCCc3ccccc3)c3nc4ccccc4nc23)nc2ccccc21,?,i,-3%,0%[38.3 µM],-25%,32µM*
COCCN1C=C(C(=O)OC)C(c2cc3c(cc2Br)OCO3)C(C(=O)OC)=C1,0%,i,0%,4µM*,3%,i
CC(=O)Nc1ncc([N+](=O)[O-])s1,nt,nt,-2%,nt,nt,nt
COc1ccc(NC(=S)N2c3ccccc3CC2C)cc1OC (stereo not given),1%,i,-1%,-1%,4%,i
COc1cc(OC)c(OC)cc1/C=c1\[nH]c(=O)/c(=C/c2cc(OC)c(OC)cc2OC)[nH]c1=O,nt,nt,-2%,nt,?,nt
CSCCC(NS(=O)(=O)c1ccc(Cl)cc1)C(=O)OCc1cccc(Cl)c1 (stereo not given),8%,?,-4%,10%,1%,nt
C[N+](C)(C)CCOP(=O)(O)OP(=O)([O-])OCC1OC(n2ccc(N)nc2=O)[C@H](O)[C@@H]1O (stereo not given in full),nt,nt,-2%,nt,nt,nt
O=C(Nc1cc(C(=O)NC2CCOCC2)c2c(c1)ncn2C1CCCC1)c1ccccc1,nt,nt,-2%,-1%,nt,nt
Cc1nnc(N2C(=O)C(O)=C(C(=O)c3ccco3)C2c2ccc(F)cc2)s1 (stereo not given),-10%,i,-2%,0%,-3%,i
COc1ccc(N2CCC(CNC(=S)Nc3ccc(C)cc3C)C2)cc1 (stereo not given),7%,22µM*,-3%,16%,4%,?
COc1cc(/C=C2\SC(=S)N(CCC(=O)Nc3ccccc3)C2=O)cc(OC)c1OC,?,i,-5%,3%,?,i
CC(=O)N[C@@H](C)C(=O)NCC1Cc2cccc(-c3ccccc3C(F)(F)F)c2O1 (stereo not given in full),nt,nt,-5%,0%,nt,nt
CCN(CC)S(=O)(=O)c1cccc(C(=O)NCC2CCCO2)c1 (stereo not given),2%,i,-1%,-1%[38.3 µM],2%,i
CC(C)(CNC(=O)c1cnn(-c2nccc(-c3cc4ccccc4o3)n2)c1C1CC1)N1CCOCC1,nt,nt,1%,0%,nt,nt
Cc1ccc(/C=N/NC(=O)c2cc(C)oc2C)cc1,14%,i,-3%,7%,7.9µM*,i
COc1cc(-c2cc(C)c3c(OC)ccc(OC)c3n2)cc2c1OCCN(C(=O)CCn1ccc(C)n1)C2,nt,nt,-4%,0%,nt,nt
CCOc1ccc2nc(NC(=O)c3nc(SC(C)C)ncc3Cl)sc2c1,5µM*,i,0%,?,2%,i

# High-throughput results deposited in PubChem BioAssay by National Center for Advancing Translational Sciences (NCATS).
